Screens deposited in PubChem BioAssay by several laboratories.
In the library only some 3.4% were active in any assay of this set; here they are far more common.
PG9 binder – binders of HIV-1 gp120 antibody PG9, primary screen, biochemical, TR-FRET. inhibition, % at 6.7 µM. TR-FRET gp120-PG9 antibody binding. AID 624416, 2012. actives 0.43% (n = 360,000). HIV-1 gp120 / PG9 antibody interaction; in the data active means inhibition above about 8.5%
AI-2 QS modul – Vibrio harveyi AI-2 quorum sensing modulators, primary screen, JMH597 strain, luminescence/OD600 ratio | actives 0.4% (n = 300,000) | Vibrio harveyi JMH597 AI-2 luminescence/OD600 ratio, 9 h; stronger effect = lower value; strain lacks LuxN and CqsS sensors; 0 = neutral-control median | activity change, % at 7.5 µM; in the data active means activity change below about -75%, passing the limit was not always enough;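 further: luminescence divided by OD600 gain over 9 h not by final OD600 alone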
GAA850 FXN act – FXN promoter activators, primary screen, cell-based, luciferase luminescence, HEK293 lucGAA850 | HEK293 lucGAA850 FXN promoter luciferase reporter, 24 h; percent of 10 µM SAHA response | actives 0.56% (n = 360,000) | activation, % at 6 µM | AID 540364, 2011;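 active means activation above the average of all compounds screened plus 3 SD, cutoff fixed separately per campaign, cut at about 7.5% in these data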
HSP90 inh – HSP90 inhibitors, primary screen, cell lysate, luminescence; Heat shock protein HSP 90 (rabbit reticulocyte lysate; luciferase refolding); Rabbit reticulocyte lysate, luciferase refolding luminescence, 3 h; inhibition, % at 5.6 µM; actives 0.91% (n = 290,000);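 active means inhibition above the screen-wide mean plus 3 SD, computed separately per campaign, cut at about 16% in these data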;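 further: inhibitors lower the luminescence because luciferase stays unfolded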
HSF1 inhib – HSF1 inhibitors in luciferase reporter cells, primary screen, cell-based, NIH3T3, luminescence; NIH3T3-HGL HSE-luciferase, MG132-induced, luminescence 8 h; stronger effect = lower value; activity change, negative = inhibition, % at 7.5 µM (by protocol); actives 0.77% (n = 300,000); AID 2098, 2009;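 active means more than half of replicate wells show activity change below -50%, luminescence cut by over half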;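 further: luciferase reports HSF-1 transcriptional activity via heat shock element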
SMARCA2 act – SMARCA2 (BRM) function activators, primary screen, cell-based, luminescence, high throughput; MG213 cells, MMTV-luciferase reporter, dexamethasone, overnight; activation, % at 9.1 µM; actives 1% (n = 370,000); AID 652017, 2013; in the data active means activation above about 7.8%
SMARCA2 act conf – SMARCA2 (BRM) function activators, confirmation, cell-based, luminescence, triplicate; shares compounds with SMARCA2 act; MG213 cells, MMTV-luciferase with dexamethasone, overnight; MG213 cells expressing E1A, Rb sequestered; DMSO wells 0%, reference activator 100%; activation, % at 9.1 µM; actives 30% (n = 3,500);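 active means activation above its plate's cutoff, the mean activation of tested wells plus 3 SD, cut at about 7.9% in these data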
GAL4-VP16 Luc – GAL4-VP16 luciferase reporter activation, counter-screen for SMARCA2 (BRM) activator project, cell-based, pG5luc, luminescence, high throughput; HEK293 GAL4-VP16 pG5luc reporter; scaled: DMSO wells 0%, SAHA wells 100%; actives 41% (n = 3,500); shares compounds with SMARCA2 act; activation, % at 9.1 µM; AID 686939, 2013;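 active means activation above the solvent-only control well mean plus 3 SD, averaged across control plates, cut at about 5.2% in these data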
A number is an active result; n = inactive; x = no result given.

SMILES | PG9 binder | AI-2 QS modul | GAA850 FXN act | HSP90 inh | HSF1 inhib | SMARCA2 act | SMARCA2 act conf | GAL4-VP16 Luc
COC(=O)[C@]12C[C@H](CC(=O)NCc3cccc(C(F)(F)F)c3)C(=O)N(Cc3ccccc3)C1=C[C@H](C1CCCC1)O[C@@H]2C | n | x | x | x | x | n | x | x
COc1ccc(C(=O)N=c2sc3c(C)ccc(OC)c3n2C)cc1 | n | n | n | n | n | 9.2 | n | 9.8
Cc1ccc(C(C(=O)NCC2CCCO2)N(C(=O)c2snc(C(N)=O)c2N)c2ccc3c(c2)OCCO3)cc1 (configuration not stated) | n | x | n | n | n | n | x | x
COC(=O)[C@]12C[C@H](CC(=O)NCc3ccc(C)o3)C(=O)N(Cc3cccc4ccccc34)C1=C[C@H](COCc1ccccc1)O[C@@H]2C | x | x | x | x | x | n | x | x
O=Nc1c2cc(-c3ccccc3)[nH]nc-2c2ccccc12 | n | n | n | n | n | 8.5 | 9.8 | 5.5
CC1CCCC(C)N1CCCNC(=O)CN1C(=O)c2cccnc2Oc2ccc(Cl)cc21 (configuration not stated) | n | n | n | n | n | 8.9 | n | n
CC1(C)CC(=O)N(CC(=O)N2CCN(c3cccc(Cl)c3Cl)CC2)c2ccccc2S1(=O)=O | x | x | x | x | x | n | x | x
CCOC(=O)C1CCN(c2c(NCc3ccc(C(=O)NC4CCCC4)cc3)c(=O)c2=O)CC1 | n | n | n | n | n | n | x | x
O=C(Nc1cc2c(cc1Br)OCCO2)c1cccs1 | n | n | n | n | n | 10 | n | 9.0
O=C(NC1CCC1)c1ccc(C#CC2CC2)c[n+]1[O-] | x | x | x | x | x | 15 | 11 | 5.2
CC1(C)CC(NC(=O)c2cc(Cl)ccc2Cl)CC(C)(C)N1 | n | n | n | n | n | 10 | n | n
O=C(O)c1cccc(N/N=C/c2ccc(F)c(F)c2)c1 | n | n | n | n | n | n | x | x
CS(=O)(=O)c1ccc(C(=O)NC2CCCCC2)cc1 | n | n | n | n | n | n | x | x
CCCCNC(=O)N1CCC(c2nc3ccc(Cl)cc3[nH]2)CC1 | x | x | x | x | x | n | x | x
O=C(NNC1CC(=O)N(c2ccc3c(c2)OCCO3)C1=O)c1ccccc1 (configuration not stated) | n | n | n | n | n | 8.6 | n | n
COc1ccccc1-n1nnnc1SCC(=O)NCC1CCCO1 (configuration not stated) | n | n | n | x | n | n | x | x
O=C(Nc1nc2ccccc2c(=O)s1)c1ccco1 | n | x | n | n | n | n | x | x
O=C(NCCCN1CCCC1)c1ccc(CS(=O)(=O)c2ccc(Br)cc2)o1 | n | n | n | n | n | 9.5 | n | n
C=CCN1C(=O)/C(=C/c2ccc(OC)cc2)S/C1=N/c1nccs1 | n | n | n | n | n | 10 | n | n
CCOC(=O)CCNC(=O)N1CCCC(C(=O)c2cccc(Cl)c2)C1 (configuration not stated) | n | n | n | n | n | n | x | x
O=C(COC(=O)c1cccc(NC(=O)c2ccco2)c1)c1ccc(Br)cc1 | n | n | n | n | n | 8.1 | 9.5 | n
COc1cccc(Nc2nc(-c3cccnc3)cs2)c1 | n | n | n | n | n | 11 | 13 | 6.6
CC(CCc1ccccc1)NC(=O)CN1CCN(c2ccccc2)CC1 (configuration not stated) | n | n | n | n | n | 8.7 | n | n
O=C(Cc1ccccc1)NC(NC(=O)Cc1ccccc1)c1cccc([N+](=O)[O-])c1 | n | n | n | n | n | n | x | x
Cc1cc(C)n(-c2ccc(NC(=O)C3CCCCN3C(=O)c3ccc(C)s3)cc2)n1 (configuration not stated) | n | n | n | n | n | n | x | x
SMILES | PG9 binder | AI-2 QS modul | GAA850 FXN act | HSP90 inh | HSF1 inhib | SMARCA2 act | SMARCA2 act conf | GAL4-VP16 Luc
CCCC[C@H](C(=O)N(C)c1cccc(OC)c1)[C@@H](O)c1ccc(Cl)cc1 | x | x | x | x | x | n | x | x
c1ccc(-n2cnc3cc(NCc4ccco4)ccc32)cc1 | n | n | n | n | n | 9.6 | n | 8.2
COCC(=O)N1CCC(C(=O)NC2CCCc3ccccc32)CC1 (configuration not stated) | x | x | x | x | x | n | x | x
COC(=O)c1cc2c(c3c4cc(OC)ccc4n(S(=O)(=O)c4cccc(C)c4)c13)C(=O)N(C)C2 | n | x | x | x | x | n | x | x
C[C@@H](NC(=O)c1ccc(C#Cc2cccc(F)c2)cn1)C(C)(C)O | x | x | x | x | x | n | x | x
C=CCN1C(=O)/C(=C/c2ccc(O)cc2)S/C1=N/c1nccs1 | n | n | n | n | n | n | x | x
O=C1C(Br)=C(c2ccccc2)C(c2ccccc2)=C1c1ccccc1 | x | x | n | x | x | x | x | x
COc1ccc(/C=C2/CCc3ccccc3C2=O)cc1CN1CCOCC1 | n | n | n | n | n | 8.0 | n | n
O=C1NC(=O)/C(=C\c2ccc(O)cc2O)S1 | n | n | n | n | n | 13 | n | n
COc1cccc(CNS(=O)(=O)c2c(C)[nH]c(C)c2C(=O)N2CCCCC2)c1 | n | n | n | n | n | 13 | n | n
CCOc1ccc(N=C(/C(C(=O)C(=O)N2CCOCC2)=C(\O)c2ccccc2)c2ccccc2)cc1 | n | n | n | n | n | 9.2 | n | 6.1
Cc1cc(NC(=O)C(C)C)ncc1NC(=O)c1cccc(F)c1 | n | n | n | n | n | n | x | x
CC(=O)Nc1ccc(S(=O)(=O)NCC2CCN(C(=O)C(=O)c3cccs3)CC2)cc1 | n | x | x | x | x | n | x | x
O=C(N[C@@H](Cc1cccnc1)C(=O)N1CCC[C@H]1C(=O)NC1CCCC1)c1cccs1 | n | x | x | x | x | n | x | x
CC(=O)Nc1ccc(S(=O)(=O)NCC2CCN(C(=O)C(=O)c3cc4ccccc4o3)CC2)cc1 | n | x | x | x | x | n | x | x
Cc1ccc(C(=O)Nc2ccc(O)c(C(=O)O)c2)o1 | n | n | n | n | n | 9.3 | n | n
CCOC(=O)N1CCN(C(=O)C[C@H]2C[C@@]3(C(=O)OC)C(=C[C@H](COCc4ccccc4)O[C@@H]3C)N(Cc3ccc4c(c3)OCO4)C2=O)CC1 | n | x | x | x | x | n | x | x
O=C(COc1ccc(-n2cnnn2)cc1)Nc1cccc(Cl)c1Cl | n | n | n | n | n | 8.1 | n | n
COCCCNC(=O)/C=C/c1ccc(Cl)cc1 | n | n | n | n | n | 12.4 | n | n
COc1ccc(/C=N\NC(=O)c2nn(C)cc2Cl)cc1CN1CCOCC1 | n | n | n | n | n | 10.5 | n | n
